In the supplement of paper PMC13380429:

Test system: Vero E6 infected with SARS-CoV-2
Test: inhibition of SARS-CoV-2 cytopathic effect; higher = more antiviral protection, active = above 15
Conditions: 48 h

Measured: inhibition of SARS-CoV-2 cytopathic effect

CC(=O)OCC1=C(C(=O)O)N2C(=O)[C@@H](NC(=O)CSc3ccncc3)[C@H]2SC1 [cephapirin]
inactive: 1 nM -1.67% | 8.33 nM 4.78% | 100 nM 6.28% | 833.33 nM 5.89% | 10000 nM 2.88%

N[C@H](Cc1ccccc1)C(=O)O [D-phenylalanine]
inactive: 1 nM 2.99% | 8.33 nM -0.14% | 100 nM 2.52% | 833.33 nM 0.27% | 10000 nM 0.05%

N#Cc1ccc(-c2csc(NN=C3CCCC3)n2)cc1 [remodelin]
inactive: 1 nM 0.9% | 8.33 nM 1% | 100 nM 1.18% | 833.33 nM 0.48% | 10000 nM 0.34%

CCCCN(CCCC)CC(O)c1cc(Cl)cc2c1-c1ccc(Cl)cc1/C2=C/c1ccc(Cl)cc1 (stereo not given) [lumefantrine]
inactive: 1 nM -1.1% | 8.33 nM 3.13% | 100 nM 2.25% | 833.33 nM 0.99% | 10000 nM -1.35%

Cn1c(COP(=O)(NCCBr)NCCBr)cnc1[N+](=O)[O-]
inactive: 1 nM -3.18% | 8.33 nM -1.04% | 100 nM 0.12% | 833.33 nM -0.54% | 10000 nM -3.06%

CCCC(C(=O)OCCN(CC)CC)(c1ccccc1)c1ccccc1 [proadifen]
inactive: 1 nM -8.13% | 8.33 nM -2.48% | 100 nM -0.9% | 833.33 nM -3.07% | 10000 nM -9.2%

CC(C)(CCCCCC(O)CCCCCC(C)(C)C(=O)O)C(=O)O [bempedoic-acid]
inactive: 1 nM 0.91% | 8.33 nM 0.43% | 100 nM 0.18% | 833.33 nM 0.98% | 10000 nM 1.16%

CCC(=O)O[C@]1(C(=O)CCl)[C@@H](C)C[C@H]2[C@@H]3CCC4=CC(=O)C=C[C@]4(C)[C@@]3(F)[C@@H](O)C[C@@]21C [clobetasol-propionate]
inactive: 1 nM 1.28% | 8.33 nM 1.27% | 100 nM 0.69% | 833.33 nM 0.48% | 10000 nM 3.52%

Cc1cc2c(OCC(CNC(C)(C)C)OC(=O)c3ccccc3)cccc2[nH]1 (stereo not given) [bopindolol]
inactive: 1 nM -0.9% | 8.33 nM -1.91% | 100 nM -0.64% | 833.33 nM 0.54% | 10000 nM 0.29%

CCOc1nc2cccc(C(=O)OCc3oc(=O)oc3C)c2n1Cc1ccc(-c2ccccc2-c2noc(=O)[nH]2)cc1 [azilsartan-medoxomil]
inactive: 1 nM 0.24% | 8.33 nM 1.14% | 100 nM 2.01% | 833.33 nM 1.93% | 10000 nM -0.28%

CCNC(=O)[C@@H]1CCCN1C(=O)[C@H](CCCNC(=N)N)NC(=O)[C@H](CC(C)C)NC(=O)[C@@H](C)NC(=O)[C@H](Cc1ccc(O)cc1)NC(=O)[C@H](CO)NC(=O)[C@H](Cc1c[nH]c2ccccc12)NC(=O)[C@H](Cc1cnc[nH]1)NC(=O)[C@@H]1CCC(=O)N1 [alarelin]
inactive: 1 nM -0.73% | 8.33 nM -1.67% | 100 nM 0.97% | 833.33 nM 1.34% | 10000 nM -0.57%

CC(=O)O[C@]1(C(C)=O)CC[C@H]2[C@@H]3C[C@H](C)C4=CC(=O)CC[C@]4(C)[C@H]3CC[C@@]21C [medroxyprogesterone-acetate]
inactive: 1 nM 1.02% | 8.33 nM 0.71% | 100 nM -1.14% | 833.33 nM 2.58% | 10000 nM 6.49%

Nc1ncc(Cc2ccc(Br)cc2)s1
inactive: 1 nM -0.22% | 8.33 nM 1.1% | 100 nM 2.74% | 833.33 nM 2.26% | 10000 nM 2.73%

CCCN(CC1CC1)c1nc(C)nc(Nc2c(Cl)cc(Cl)cc2Cl)c1Cl
inactive: 1 nM 4.5% | 8.33 nM 2.92% | 100 nM 1.63% | 833.33 nM 0.09% | 10000 nM 1.2%

CC[C@H]1CN2CC[C@H]1C[C@@H]2[C@@H](O)c1ccnc2ccc(OC)cc12 [hydroquinidine]
inactive: 1 nM 2.34% | 8.33 nM 3.2% | 100 nM 0.81% | 833.33 nM 2.84% | 10000 nM 1.57%

Cc1cc(=O)n(-c2ccccc2)[nH]1 [N-demethylantipyrine]
inactive: 1 nM 6.19% | 8.33 nM -3.23% | 100 nM -4.99% | 833.33 nM -2.77% | 10000 nM -2.87%

CC(C)c1nnc(-c2ccc(-c3ccccc3)nc2)n1-c1cccc2nonc12
inactive: 1 nM -5.81% | 8.33 nM -4.31% | 100 nM -0.24% | 833.33 nM 0.55% | 10000 nM -1.7%

COc1cc(C(=O)NCCCCCC(=O)O)cc(OC)c1OC [capobenic-acid]
inactive: 1 nM -6.75% | 8.33 nM -2.2% | 100 nM -0.79% | 833.33 nM -1.85% | 10000 nM 2.8%

Cc1cccc(Nc2ccncc2S(=O)(=O)NC(=O)NC(C)C)c1 [torasemide]
inactive: 1 nM -0.3% | 8.33 nM -0.37% | 100 nM -0.51% | 833.33 nM -1.03% | 10000 nM -1.02%

CC(C)=CCC[C@]1(C)C=Cc2c(O)c3c(c(CC=C(C)C)c2O1)O[C@]12C(=C[C@@H]4C[C@H]1C(C)(C)O[C@@]2(C/C=C(/C)C(=O)O)C4=O)C3=O [gambogic-acid]
inactive: 1 nM 2.13% | 8.33 nM -0.37% | 100 nM 0.38% | 833.33 nM 4.87% | 10000 nM -14.3%

Cn1cc(-c2ccc(S(=O)(=O)n3ccc(/C=C/C(=O)Nc4ccccc4N)c3)cc2)cn1
inactive: 1 nM -0.95% | 8.33 nM 1.05% | 100 nM -0.51% | 833.33 nM -4.65% | 10000 nM -1.31%

C[C@]1(Cn2ccnn2)[C@H](C(=O)O)N2C(=O)C[C@H]2S1(=O)=O [tazobactam]
inactive: 1 nM 0.92% | 8.33 nM -1.48% | 100 nM 2.92% | 833.33 nM 0.65% | 10000 nM 2.47%

C[C@H]1NCc2cc(-c3ccc4c(=O)c(C(=O)O)cn(C5CC5)c4c3OC(F)F)ccc21 [garenoxacin]
inactive: 1 nM -4.16% | 8.33 nM -1.9% | 100 nM 1.67% | 833.33 nM 3.28% | 10000 nM 1.04%

O=C(Nc1ccc(-c2ccnc(Nc3ccc(N4CCOCC4)cc3)n2)cc1)C1CCCN1 (stereo not given)
inactive: 1 nM -1.37% | 8.33 nM -1.43% | 100 nM -0.97% | 833.33 nM -1.01% | 10000 nM 8.93%

C[C@]12CCC(=O)C=C1C=C[C@@H]1[C@@H]2CC[C@@]2(C)[C@H]1CC[C@@]2(O)CCC(=O)O [potassium-canrenoate]
inactive: 1 nM -4.66% | 8.33 nM -2.95% | 100 nM 2.67% | 833.33 nM 3.81% | 10000 nM 0.36%

Cn1c(=O)c2c(ncn2CC(=O)Nc2ccc(-c3ccccc3)nn2)n(C)c1=O
inactive: 1 nM 2.25% | 8.33 nM 0.06% | 100 nM 1.35% | 833.33 nM 4.8% | 10000 nM 7.55%

C[C@@H]1CN(c2c(F)c(N)c3c(=O)c(C(=O)O)cn(C4CC4)c3c2F)C[C@H](C)N1 [sparfloxacin]
inactive: 1 nM 2.08% | 8.33 nM 2.09% | 100 nM 0.77% | 833.33 nM -1.72% | 10000 nM -2.31%

CN(C)CCc1c[nH]c2ccc(C[C@H]3COC(=O)N3)cc12 [zolmitriptan]
inactive: 1 nM -2.55% | 8.33 nM 2.01% | 100 nM -1.58% | 833.33 nM -2.13% | 10000 nM -2.93%

COC1=C(OC)C(=O)C(CCCCCCCCCCO)=C(C)C1=O [idebenone]
inactive: 1 nM -0.23% | 8.33 nM -3.04% | 100 nM -0.1% | 833.33 nM 0.64% | 10000 nM 0.26%

N[C@@H]1CONC1=O [cycloserine-(D)]
inactive: 1 nM -2.12% | 8.33 nM -4.07% | 100 nM -2.78% | 833.33 nM -4.11% | 10000 nM -3.61%

O=C(O)CCN(O)C(=O)CCCCCCCCC1CC1
inactive: 1 nM 2.3% | 8.33 nM -1.05% | 100 nM 1.09% | 833.33 nM 4.48% | 10000 nM 5.29%

C[C@H]1CNCCCN1S(=O)(=O)c1cccc2cncc(F)c12 [ripasudil]
inactive: 1 nM -0.82% | 8.33 nM 0.41% | 100 nM -1.45% | 833.33 nM -1.5% | 10000 nM -5.58%

c1ccc(C(NCCNC(c2ccccc2)c2ccccc2)c2ccccc2)cc1
inactive: 1 nM -3.48% | 8.33 nM -3.4% | 100 nM 3.81% | 833.33 nM 2.97% | 10000 nM -0.01%

CC1=CC(=O)c2ccccc2C1=O [menadione]
inactive: 1 nM 1% | 8.33 nM 1.27% | 100 nM -0.28% | 833.33 nM -0.16% | 10000 nM -2.15%

CCC(CC)(NC(=O)C(C)C)C(=O)N[C@@H](CCCNC(=N)N)C(=O)NC1(C(=O)NC(c2ccc(F)cc2)c2ccc(F)cc2)CCCC1
inactive: 1 nM -0.92% | 8.33 nM -1.15% | 100 nM -1.6% | 833.33 nM 0.7% | 10000 nM -3.48%

CCCCCCCCCCCCCCSCC(=O)O [tetradecylthioacetic-acid]
inactive: 1 nM 0.56% | 8.33 nM 0.01% | 100 nM -2.65% | 833.33 nM -4.9% | 10000 nM 1.48%

COc1ccc(-c2coc3cc(O)ccc3c2=O)cc1 [formononetin]
inactive: 1 nM 0.45% | 8.33 nM 1.81% | 100 nM 1.27% | 833.33 nM -2.13% | 10000 nM -0.02%

Cc1csc2c(N[C@@H](C)CN3CCN(S(=O)(=O)c4ccc(Cl)c(Cl)c4)CC3)ncnc12 [LPA2-antagonist-1]
inactive: 1 nM -0.43% | 8.33 nM -0.37% | 100 nM 1.73% | 833.33 nM 1.34% | 10000 nM 5.53%
